High-throughput results as filed in PubChem.
Only some compounds are listed: those with a hit (about 21% of all), similar ones and a draw of the others.
DT40 TDP1 CPT – growth inhibition of DT40 Tdp1-/-;hTDP1 cells with camptothecin (screen for TDP1 inhibitors). Potency, µM (top dose mostly 46.2 µM), usual class: inhibitors. AID 686979. 12% of 420,000 active. chicken DT40 Tdp1-/-;hTDP1 cells + 20 nM CPT, ATP luminescence, 48 h; note: nearly all actives have a fitted effect of over 55% in size
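Cell growth measured by CellTiter-Glo luminescence after a minimum 48 h, 37 C compound exposure with 20 nM CPT in Tdp1-knockout DT40 cells stably expressing hTDP1, seeded 400/well; qHTS titration format.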
IL1B secr inh – blocks inflammasome-driven IL-1 beta release; THP-1 LPS/ATP IL-1B secretion, AlphaLISA, 16 h; hits give low values; activity change, % at 57.5 µM; 4.7% of 360,000 active; in the data active = activity change below about -50%; inconclusive = mostly about -30% to -49%
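THP-1 cells pretreated 1 hr with compounds (up to 57.5 uM final), then stimulated with LPS (250 ng/mL final) plus ATP (1.25 mM final); secreted IL-1B measured by AlphaLISA after 16 hr, decreased signal indicating inhibition.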
RORg inh – ROR gamma (mouse) transcription inhibition. Drosophila S2 Gal4-RORgamma UAS-luciferase reporter, 20 h. AID 2551. 5.4% of 310,000 active. Potency, µM (doses to about 53.6 µM), usual class: inhibitors. P51450; note: nearly all actives have a fitted effect of over 60% in size
Target sequence (P51450 whole entry, looked up, the tested form may be a part): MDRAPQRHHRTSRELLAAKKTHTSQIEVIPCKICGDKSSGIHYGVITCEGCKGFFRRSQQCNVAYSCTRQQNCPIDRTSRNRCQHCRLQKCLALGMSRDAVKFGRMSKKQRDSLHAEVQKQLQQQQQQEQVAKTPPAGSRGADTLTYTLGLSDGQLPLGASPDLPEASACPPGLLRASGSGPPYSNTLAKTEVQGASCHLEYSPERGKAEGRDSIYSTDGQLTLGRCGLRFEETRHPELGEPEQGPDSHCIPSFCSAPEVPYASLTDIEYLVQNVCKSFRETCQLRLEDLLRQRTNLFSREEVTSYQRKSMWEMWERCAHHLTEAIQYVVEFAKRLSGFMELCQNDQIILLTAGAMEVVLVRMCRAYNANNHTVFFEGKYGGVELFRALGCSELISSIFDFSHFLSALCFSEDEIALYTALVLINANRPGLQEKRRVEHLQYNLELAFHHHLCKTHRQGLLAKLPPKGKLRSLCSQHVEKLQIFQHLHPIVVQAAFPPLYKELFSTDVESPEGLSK
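Stable Schneider cell line, Gal4 DNA-binding domain fused to ROR gamma, UAS-luciferase. Cmpd 1 hr RT → CuSO4 700 uM final → 20 hr RT → luciferase reagent 10 min → luminescence.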
VP16 counter – counter-screen for ROR gamma inhibitors: Gal4-VP16 reporter. Drosophila S2 Gal4-VP16 UAS-luciferase, luminescence, 20 h. Potency, µM (series often up to 53.6 µM), usual class: inhibitors. 3.5% of 310,000 active. AID 2546;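 note: Gal4-VP16 expression switched on by copper sulfate through the metallothionein promoter; nearly all actives have a fitted effect of over 50% in size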
DT40 TDP1 no CPT – qHTS for Inhibitors of human tyrosyl-DNA phosphodiesterase 1 (TDP1): qHTS in cells in absence of CPT; DT40 Tdp1-/- hTDP1 cells, no CPT, ATP luminescence, 48 h; Potency, µM (series often up to 46.2 µM), actives largely listed as inhibitors; 15% of 420,000 active; AID 686978, 2013; note: nearly all actives have a fitted effect of over 55% in size
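Chicken DT40 Tdp1-/- cells complemented with human TDP1, screened without camptothecin (DMSO vehicle only), 400 cells/well. Compounds pin-transferred, cells incubated at 37 °C for at least 48 hr. Growth read as ATP-dependent luminescence (CellTiter-Glo, 30 min at RT).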
ELG1 repair inh – blocks ELG1-dependent DNA repair in HEK293T cells. HEK293T ELG1-luciferase reporter, luminescence, 16 h; DNA damage induced by 5-fluorouridine. Potency, µM (doses to about 46.1 µM), actives largely listed as inhibitors. 2.3% of 330,000 active; note: nearly all actives have a fitted effect of over 55% in size
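HEK293T cells expressing luciferase-tagged ELG1 (2,000/well) received 5-Fluorouridine plus compound or DMSO for 16 hr at 37 °C. Luciferase was read by ONE-Glo luminescence after 30 min at room temperature.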
ELG1 FLuc counter – luciferase inhibition in cell-free luciferin readout for ELG1 hits | shares compounds with ELG1 repair inh | cell-free firefly luciferase luminescence counter-screen, ViewLux | Potency, µM (titrated, usually from 46.1 µM), usual class: inhibitors | 3% of 350 active | AID 624247
ELG1-Luc inh – inhibits ELG1-dependent DNA repair in HEK293T cells, confirmed | shares compounds with ELG1 repair inh | HEK293T ELG1-luciferase levels, luminescence; cells co-treated with 5-fluorouridine | Potency, µM (doses to about 46.1 µM), most hits filed as inhibitors | 68% of 670 active | AID 624248; note: nearly all actives have a fitted effect of over 55% in size
ELG1 MMS Luc – confirmation of human ELG1 repair inhibitors, MMS stimulated | shares compounds with ELG1 repair inh | HEK293T luciferase-tagged ELG1 level, MMS stimulated | Potency, µM (doses to about 46.1 µM), most hits filed as inhibitors | 53% of 670 active; note: nearly all actives have a fitted effect of over 60% in size
ELG1 5FU viab – confirmation of ELG1 repair inhibitors: viability with 5FU | shares compounds with ELG1 repair inh | cell viability with 5-FU, ELG1-dependent repair | 670 tested, under 10 active | Potency, µM (top dose mostly 46.1 µM), most hits filed as cytotoxic;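 note: ELG1-luc HEK293T cells cotreated with 5-fluorouridine at 10 µM final; viability measured 16 h after compound addition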
ELG1 MMS viab – confirmation of ELG1 repair inhibitors: viability with MMS; 33% of 670 active; AID 624251; Cell viability with MMS, ELG1-dependent DNA repair; shares compounds with ELG1 repair inh; Potency, µM (titrated, usually from 46.1 µM), actives largely listed as cytotoxic;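 note: ELG1-luc HEK293T cells co-treated with 10 µM MMS; viability read 16 h after compound addition; nearly all actives have a fitted effect of over 60% in size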
ELG1 unstim viab – counter-screen for ELG1 repair inhibitors: unstimulated cell viability. 8% of 900 active. Potency, µM (series often up to 45.9 µM), actives largely listed as cytotoxic. shares compounds with ELG1 repair inh. cell viability counter-screen, unstimulated, luminescence;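 note: compound exposure lasted 16 hours before reading; nearly all actives have a fitted effect of over 55% in size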
FLuc biochem – firefly luciferase inhibition counter-screen | shares compounds with ELG1 repair inh | purified firefly luciferase, luminescence counter-screen | Potency, µM (highest dose often 57.5 µM), usual class: inhibitors | 10% of 350 active | AID 624253
Numbers stand for hits. Unless noted, calls come from the whole dose curve; as a rule, active = well fitted curve in the direction sought with a large enough effect; inconclusive = small, poorly fitted or top-dose-only effect, or another doubt; inactive = no such curve, though single readings can be large; an effect the other way counts as inactive or inconclusive.

`COc1ccccc1C(=O)COC(=O)c1ccccc1OCC(=O)Nc1ccc(SC(F)F)cc1` gave DT40 TDP1 CPT inconclusive, IL1B secr inh inactive, RORg inh inactive, VP16 counter inactive, DT40 TDP1 no CPT inconclusive, ELG1 repair inh 4.61µM, ELG1-Luc inh 7.05µM, ELG1 MMS Luc inconclusive, ELG1 5FU viab inconclusive, ELG1 MMS viab inactive and ELG1 unstim viab inactive.
`c1ccc(CC2CCN(c3ncnc4sccc34)CC2)cc1` gave DT40 TDP1 CPT 5.17µM, IL1B secr inh -51.4, RORg inh 10µM, VP16 counter 3.98µM, DT40 TDP1 no CPT 2.59µM, ELG1 repair inh 1.64µM, ELG1 FLuc counter inactive, ELG1-Luc inh inactive, ELG1 MMS Luc 1.58µM, ELG1 5FU viab inactive, ELG1 MMS viab 1.99µM, ELG1 unstim viab inconclusive and FLuc biochem inconclusive.
`S=C(NCCCc1ccccc1)Nc1ccccc1Cl` gave DT40 TDP1 CPT inactive, IL1B secr inh inconclusive, RORg inh inconclusive, VP16 counter inactive, DT40 TDP1 no CPT inactive and ELG1 repair inh inactive.
CCn1c(N2CCN(CC(=O)c3c[nH]c4ccccc34)CC2)nc2c1c(=O)[nH]c(=O)n2C was read as DT40 TDP1 CPT inactive, IL1B secr inh inactive, RORg inh inconclusive, VP16 counter inactive, DT40 TDP1 no CPT inactive, ELG1 repair inh inactive, ELG1 FLuc counter inactive, ELG1-Luc inh inconclusive, ELG1 MMS Luc inactive, ELG1 5FU viab inconclusive, ELG1 MMS viab inactive, ELG1 unstim viab inactive and FLuc biochem inactive.
For COc1ccccc1-c1nc2c(c(SCC(=O)N3CCCCC3)n1)Cc1c(CO)cnc(C)c1O2 the results were DT40 TDP1 CPT 9.2µM, IL1B secr inh inactive, RORg inh inactive, VP16 counter inactive, DT40 TDP1 no CPT 6.51µM, ELG1 repair inh 8.2µM, ELG1 FLuc counter inactive, ELG1-Luc inh 9.97µM, ELG1 MMS Luc inconclusive, ELG1 5FU viab inconclusive, ELG1 MMS viab inconclusive, ELG1 unstim viab inconclusive and FLuc biochem inactive.
Cc1ccc(C(=O)NCCc2nnc3n2CCN(C(=O)c2ccnc(Cl)c2)CC3)cc1 was read as DT40 TDP1 CPT inactive and DT40 TDP1 no CPT inactive.
Screening COc1ccc(S(=O)(=O)N2CCOCC2)cc1NC(=O)c1cccc2c(=O)c(C)c(-c3ccccc3)oc12 returned DT40 TDP1 CPT inconclusive, IL1B secr inh inactive, RORg inh inconclusive, VP16 counter inactive, DT40 TDP1 no CPT 5.17µM, ELG1 repair inh 4.11µM, ELG1-Luc inh 4.45µM, ELG1 MMS Luc inactive, ELG1 5FU viab inactive, ELG1 MMS viab inactive and ELG1 unstim viab inactive.
CCOc1cccc(-c2nnc3sc(-c4cc(OC)c(OC)c(OC)c4)nn23)c1 was read as DT40 TDP1 CPT inconclusive, IL1B secr inh inactive, RORg inh inactive, VP16 counter inactive, DT40 TDP1 no CPT inconclusive, ELG1 repair inh 3.26µM, ELG1-Luc inh inconclusive, ELG1 MMS Luc inactive, ELG1 5FU viab inactive, ELG1 MMS viab inactive and ELG1 unstim viab inconclusive.
`CCOC(=O)c1c(C)[nH]c(C(=O)N2CCc3cc(OC)c(OC)cc3C2)c1C` gave DT40 TDP1 CPT 10.3µM, IL1B secr inh -61.4, DT40 TDP1 no CPT 16.4µM, ELG1 repair inh 1.46µM, ELG1-Luc inh 3.53µM, ELG1 MMS Luc inconclusive, ELG1 5FU viab inconclusive, ELG1 MMS viab inactive and ELG1 unstim viab inactive.
`COc1cc(-c2cc(C(=O)Nc3cc(S(=O)(=O)N4CCOCC4)ccc3C)c3ccccc3n2)cc(OC)c1OC` gave DT40 TDP1 CPT 16.4µM, IL1B secr inh inactive, DT40 TDP1 no CPT 11.6µM, ELG1 repair inh 3.66µM, ELG1-Luc inh 4.99µM, ELG1 MMS Luc inconclusive, ELG1 5FU viab inconclusive, ELG1 MMS viab inactive and ELG1 unstim viab inconclusive.
Screening CC(C)c1ccc(C(=O)N2CCCN(C(=O)c3ccc(C(C)C)cc3)CC2)cc1 returned DT40 TDP1 CPT inactive, IL1B secr inh inactive, RORg inh inactive, VP16 counter inactive, DT40 TDP1 no CPT inactive and ELG1 repair inh inactive.
`CCCCN(C)C(=O)C1CCCN(S(=O)(=O)c2ccc3c(c2)oc(=O)n3C)C1` (configuration not stated) gave DT40 TDP1 CPT inconclusive, IL1B secr inh inactive, RORg inh inactive, VP16 counter inactive, DT40 TDP1 no CPT inactive and ELG1 repair inh inactive.
`COc1cc(CC2COC(=O)C2(O)Cc2ccc(O)c(OC)c2)ccc1O` (configuration not stated) gave DT40 TDP1 CPT 11.6µM, IL1B secr inh inactive, RORg inh inconclusive, VP16 counter 7.08µM, DT40 TDP1 no CPT 9.2µM, ELG1 repair inh 1.46µM, ELG1-Luc inh inconclusive, ELG1 MMS Luc 3.53µM, ELG1 5FU viab inactive, ELG1 MMS viab 2.81µM and ELG1 unstim viab inconclusive.
Cc1cccc(C)c1NC(=S)N/N=C1\CC2CC=CC12 (configuration not stated) was read as DT40 TDP1 CPT inconclusive, IL1B secr inh inactive, RORg inh inconclusive, VP16 counter inconclusive, DT40 TDP1 no CPT inconclusive and ELG1 repair inh inactive.
`CC1=C(C(=O)OCc2ccc3c(c2)OCO3)C(c2ccccc2OCc2ccccc2)NC(=O)N1` (configuration not stated) gave DT40 TDP1 CPT inconclusive, IL1B secr inh -50.3, RORg inh inactive, VP16 counter inactive, DT40 TDP1 no CPT 25.9µM, ELG1 repair inh 16.4µM, ELG1 FLuc counter inactive, ELG1-Luc inh 22.3µM, ELG1 MMS Luc inconclusive, ELG1 5FU viab inactive, ELG1 MMS viab inactive, ELG1 unstim viab inconclusive and FLuc biochem inactive.
